Screens deposited in PubChem by National Center for Advancing Translational Sciences (NCATS).
Tau fibril ThT: tau fibrillization inhibition (ThT binding); P10636; recombinant tau K18 P301L, heparin-induced fibrillization, ThT fluorescence; Potency, µM (top dose mostly 57.4 µM), without a hit: top-dose activity, negative = inhibition, actives largely listed as inhibitors; 270,000 compounds, 2.1% hits; further: nearly all actives have a fitted effect of over 55% in size
Target sequence (P10636 561-689 P618L limits assumed): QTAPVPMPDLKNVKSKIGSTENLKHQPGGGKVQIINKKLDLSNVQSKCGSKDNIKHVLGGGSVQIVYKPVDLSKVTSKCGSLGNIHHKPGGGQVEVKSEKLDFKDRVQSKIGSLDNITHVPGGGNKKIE
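ThT emission at 510 nm, taken 1 hr after adding 30 uM dye, quantifies aggregates formed when 20 uM heparin acts on human tau K18 P301L for 6 hr at 37 C.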
RORgamma inh: blocks mouse ROR gamma transcriptional activity | P51450 | Drosophila S2 Gal4-RORgamma UAS-luciferase reporter, 20 h | Potency, µM (titrated, usually from 53.6 µM), for the others: at the top dose activity change, negative = inhibition, usual class: inhibitors | 310,000 compounds, 5.4% hits; further: nearly all actives have a fitted effect of over 60% in size
Target sequence (P51450 whole entry, looked up, the tested form may be a part): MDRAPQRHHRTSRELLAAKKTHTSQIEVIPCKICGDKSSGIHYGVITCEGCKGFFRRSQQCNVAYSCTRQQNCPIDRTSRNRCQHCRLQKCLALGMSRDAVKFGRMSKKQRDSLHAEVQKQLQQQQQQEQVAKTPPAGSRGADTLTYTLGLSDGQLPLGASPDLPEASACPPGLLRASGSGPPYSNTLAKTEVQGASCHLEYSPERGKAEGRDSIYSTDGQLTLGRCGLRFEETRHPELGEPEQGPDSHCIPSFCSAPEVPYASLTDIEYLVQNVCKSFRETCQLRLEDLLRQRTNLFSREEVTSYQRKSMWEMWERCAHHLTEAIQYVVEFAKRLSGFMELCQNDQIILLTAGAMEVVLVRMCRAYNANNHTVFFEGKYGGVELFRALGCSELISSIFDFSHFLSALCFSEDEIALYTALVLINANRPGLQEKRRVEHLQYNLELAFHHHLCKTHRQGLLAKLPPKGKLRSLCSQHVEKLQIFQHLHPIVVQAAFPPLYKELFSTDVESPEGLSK
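Luciferase reporter read in Schneider cells carrying Gal4-RORγ (mouse) and UAS-Photinus luciferase; cells given compound 1 h before 700 uM copper sulfate induction, then incubated 20 h at ambient temperature.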
Gal4-VP16 FLuc: Gal4-VP16 reporter inhibition counter-screen; Drosophila S2 Gal4-VP16 UAS-luciferase, luminescence, 20 h; Potency, µM (top dose mostly 53.6 µM), without a hit: top-dose activity, negative = inhibition, hits mostly inhibitors; 310,000 compounds, 3.5% hits;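 further: Gal4-VP16 expression switched on by copper sulfate through the metallothionein promoter; nearly all actives have a fitted effect of over 50% in size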
Tau fluor cs: counter-screen for tau fibril formation inhibitors; tau K18 P301L Alexa594 fluorescence, heparin fibrillization; Potency, µM (titrated, usually from 57.7 µM), for inactives: top-dose activity change, negative = decrease; 280,000 compounds, 0.93% hits; AID 1463; further: nearly all actives have a fitted effect of over 55% in size
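Human tau K18 P301L (15 uM unlabeled, 0.24 uM Alexa 594-labeled) in 100 mM sodium acetate pH 7 with 20 uM heparin, 6 hr at 37 C. ThT 30 uM added, 1 hr ambient; Alexa 594 FP and total fluorescence read at 555/632 nm.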
Tau FP inhib: tau fibrillization inhibition (FP); K18 P301L tau heparin fibrillization, Alexa594 FP, 6 h; 280,000 compounds, 0.39% hits; Potency, µM (titrated, usually from 57.7 µM), without a hit: at the highest dose activity, negative = inhibition, actives largely listed as inhibitors; further: nearly all actives have a fitted effect of over 55% in size
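Human tau K18 […] P301L fragment, 15 uM unlabeled plus 0.24 uM Alexa 594-labeled tau (final), with compound and 20 uM heparin in 100 mM sodium acetate pH 7; 6 hr at 37 C, then Alexa 594 FP read.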
An asterisk follows results filed as active; ? = inconclusive; . = no result given; [ ] = remark or other dose. The list is not random: actives were taken first. Their share in the collection is about 7.3%. The call rests on the fitted dose curve; in most records, active means well fitted curve in the direction sought with a large enough effect; inconclusive means small, poorly fitted or top-dose-only effect, or another doubt; inactive means no such curve, though single readings can be large; an effect the other way counts as inactive or inconclusive. On the % scale 0 is the no-effect control and ±100 the full control effect; potency means the concentration at half of the fitted maximal effect.

SMILES	Tau fibril ThT	RORgamma inh	Gal4-VP16 FLuc	Tau fluor cs	Tau FP inhib
Cc1cccc(OCc2n(CC(=O)OC3CC(C)CCC3C(C)C)c3ccccc3[n+]2C)c1 (configuration not stated)	?	?	?	-20.2%	-2.9%
Cc1ccc(S(=O)(=O)/C=C\C#N)cc1	?	0.631µM*	0.562µM*	-8.4%	?
Cc1cccc(NC(=O)CSc2nc3c(sc4ccccc43)c(=O)n2CCCC(=O)NC2CCCC2)c1	19.7%	.	.	-5.4%	-12.5%
C=CCc1c(C)nc(C)nc1N/N=C/c1ccccc1	0.9%	10µM*	1.58µM*	-2.1%	0.5%
O=c1c2oc3ccccc3c2n(Cc2cccc(Cl)c2)c(=O)n1Cc1ccco1	-6.8%	.	.	-19.4%	5.7%
CC(C)c1cc2c(c(O)c1O)[C@@]13CCCC(C)(C)C1CC2OC3=O (some centres not stated)	.	14.1µM*	?	.	.
CCN(CC)Cc1c(C(=O)N/N=C/c2cccc(OCc3cccc(Cl)c3)c2)nnn1-c1nonc1N	.	25.7%	7.5%	.	.
Cc1ccc(CSc2sc(C(=O)c3ccccc3)c(N)c2C#N)cc1	-5.9%	5.6%	8.5%	-15.1%	-17.4%
CN(C)c1nc(NCc2ccccc2)nc(N/N=C/c2ccccc2F)n1	-11.2%	2.82µM*	6.31µM*	-15.3%	-6.0%
CCOc1ccc(NC(=O)C(c2ccccn2)N(C(=O)CCl)c2ccc(OCC)cc2)cc1 (configuration not stated)	10µM*	-11.4%	-13.0%	?	?
Cc1ccn2c(-c3csc(NCc4ccccc4)n3)c(C)nc2c1	?	14.1µM*	?	?	?
OC[C@@H](O)[C@@H](O)CCc1ccccc1	-7.4%	1.6%	-2.0%	-5.3%	9.3%
Cc1oc(-c2cccc(Cl)c2)nc1CSCC(=O)O	-7.0%	10µM*	5.01µM*	-9.7%	-0.2%
CCOC(=O)CNC(=S)n1cnc(N)n1	-13.0%	7.94µM*	-15.1%	-1.6%	-1.2%
CC(=O)Nc1ccc(NC(=O)CN(C)S(=O)(=O)c2ccc3c(c2)CCC(=O)N3)cc1	.	-3.1%	0.2%	.	.
CCn1ccnc1CN(C)C(=O)C1CCC(=O)N(Cc2cccc(F)c2)C1 (configuration not stated)	.	2.2%	-3.4%	.	.
Cc1ccc(NC(=O)c2ccc(OC(=S)N3CCOCC3)cc2)cc1	-7.9%	11.8%	4.0%	4.7%	2.8%
c1ccc(CC2CCN(C3=Nc4cccc5cccc3c45)CC2)cc1	?	?	7.08µM*	-11.8%	2.7%
CC1CCN(C(=O)c2cc3c(ccc4ccccc43)o2)CC1	.	4.47µM*	10µM*	.	.
COc1ccc(C(C)=O)cc1CSc1nnc(-c2ccncc2)n1C	-1.0%	-0.4%	-5.4%	-4.5%	-3.0%
CCCN1C(=O)c2ccccc2CC1(C)C(=O)NC1CCCCC1 (configuration not stated)	10.9%	.	.	4.4%	4.6%
CCC(CC)c1nnc(NC(=O)c2ccc3ccccc3n2)s1	?	3.55µM*	10µM*	-19.0%	-4.0%
CN1/C(=C/C(=O)c2nc(S(C)(=O)=O)ncc2Cl)C(C)(C)c2ccccc21	5.01µM*	3.16µM*	5.62µM*	-2.8%	14.5%
COc1ccc(Cc2nc3ccccc3n2Cc2ccccc2F)cc1	?	.	.	-12.5%	-2.9%
COc1cc(C(=O)Nc2ccc3nc(N4CCN(C)CC4)cc(C)c3c2)cc(OC)c1OC	.	?	-3.5%	.	.
SMILES	Tau fibril ThT	RORgamma inh	Gal4-VP16 FLuc	Tau fluor cs	Tau FP inhib
COc1ccc(-c2c3c(=O)n(C)c(=O)n(C)c3c3c(-c4ccc(C)cc4)nc4ccccc4n23)cc1	-10.2%	.	.	-8.8%	-1.8%
Cc1ccc(CSc2nnc(SCC(=O)N/N=C/c3ccc(C(=O)O)cc3)s2)cc1	.	5.62µM*	?	-16.1%	5.7%
Cn1c(/N=C/c2cccs2)nc2ccccc21	6.8%	-5.9%	-6.5%	5.4%	3.4%
O=c1c(O)cc(C2Oc3cc(O)cc(O)c3CC2O)cc2c(C3Oc4cc(O)cc(O)c4CC3O)cc(O)c(O)c12 (configuration not stated)	0.501µM*	-6.8%	-26.6%	8.91µM*[quencher]	1µM*
COC(=O)CCC(=O)OC1(C)C(=O)C2=CN(c3ccc(OC)cc3)C(c3ccc(OC)cc3)=CC2=C(Br)C1=O (configuration not stated)	-17.3%[11.5 µM]	.	.	-17.6%[11.6 µM]	3.6%[11.6 µM]
COc1cc2cc3c(N)c(C(=O)NCc4ccco4)sc3nc2cc1OC	14.1µM*	?	-7.1%	?	-4.5%
O=C(O)c1cc([N+](=O)[O-])ccc1NCCCc1ccccc1	3.55µM*	29.7%	12.3%	-8.2%	2.1%
Cc1cc(N/N=C/c2ccccc2F)nc(NCc2ccccc2)n1	-1.3%	2.9%	-11.5%	-18.6%	-3.6%
COc1ccccc1-c1cc(=O)c2cccc(OC)c2o1	?	10.3%	8.1%	-22.5%	-15.2%
COc1ccc(OC)c(/C=C/c2ccc3cccc(O)c3n2)c1	.	2.51µM*	4.47µM*	.	.
Cc1ccc(S(=O)(=O)Nc2ccc3nc(-c4ccc(F)cc4)oc3c2)cc1	9.0%	.	.	?	?
Oc1cccc(-c2nc3ccccc3s2)c1	-17.2%	?	10µM*	-25.8%	-1.2%
CCOCCn1cnc2sc(C(=O)Nc3nc(C)c(C(=O)OCC)s3)c(C)c2c1=O	-5.1%	4.47µM*	-10.2%	0.1%	-5.7%
Cc1[nH]n(C(N)=S)c(=O)c1N=Nc1cccc(C(F)(F)F)c1	.	0.112µM*	0.398µM*	.	.
CCc1ccc(/C=C/C(=O)c2cc(Br)ccc(=O)c2O)cc1	15.8µM*	?	?	?	?
CC(=O)Nc1ccc(NC(=O)c2ccc3c(c2)N(Cc2cccc(Cl)c2)C(=O)c2ccccc2S3(=O)=O)cc1	-10.7%	.	.	?	15.8µM*
Cc1csc(NC(=O)c2cccn2C)n1	-7.4%	-14.6%	-19.3%	-5.1%	-4.4%
COc1ccc(-c2n[nH]c(=S)n2Cc2ccco2)cc1	-12.4%	15.8µM*	?	-11.6%	2.4%
Cc1csc(N/N=C/c2ccc([N+](=O)[O-])cc2)n1	.	-52.0%	-23.8%	.	.
O=[N+]([O-])c1cccc(-c2nc(-c3ccccc3)c(-c3cccs3)[nH]2)c1	-4.9%	-6.9%	-20.2%	?	11.9%
O=Cc1ccc(-c2nc3ccccc3s2)o1	?	4.47µM*	7.94µM*	-2.3%	-8.8%
Cc1ccc(C(=O)c2c(C)oc3c2C(=O)C(=O)c2ccccc2-3)cc1	3.55µM*	5.01µM*	3.55µM*	-26.7%	?
